The list is not random: actives were taken first. Their share in the collection is about 9.4%.
Pf growth 96h = Primary qHTS for delayed death inhibitors of the malarial parasite plastid, 96 hour incubation; P. falciparum luciferase reporter growth, 96 h; Potency, µM (highest dose often 28.7 µM), without a hit: at the top dose activity change, negative = inhibition, most hits filed as inhibitors; actives 6.9% (n = 320,000); note: % is set by controls: 0 for no effect and ±100 for the full control effect
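P. falciparum expressing integrated firefly luciferase grown in erythrocytes (2% hematocrit, 0.05% parasitemia final) with compounds for 96 hours at 37 C, 5% CO2. Growth inhibition read as loss of luminescence after adding luciferase detection reagent.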
AMA1-RON2 inh = qHTS for Inhibitors of AMA1-RON; Towards Development of Antimalarial Drug Lead: Primary Screen; Plasmodium falciparum AMA1 (3D7) - RON2 peptide interaction; AlphaScreen AMA1-biotinylated RON2 peptide binding; Potency, µM (highest dose often 58.2 µM), for the others: at the top dose activity change, negative = inhibition, hits mostly inhibitors; actives 0.2% (n = 360,000); AID 720542, 2013;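 note: 0% = vehicle wells and -100% = peptide control; nearly all actives have a fitted effect of over 45% in size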
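AMA1 (3D7) with his tag at 25 nM final met compounds first, then biotinylated RON2 peptide at 25 nM; detection used donor plus acceptor beads, 10 µg/mL apiece, read by AlphaScreen after 30 min at room temperature.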
Pf growth 48h = Primary qHTS for delayed death inhibitors of the malarial parasite plastid, 48 hour incubation; Potency, µM (top dose mostly 28.7 µM), for inactives: at the top dose activity change, negative = inhibition, actives largely listed as inhibitors; actives 5.9% (n = 310,000); P. falciparum luciferase growth in erythrocytes, 48 h; note: % is set by controls: 0 for no effect and ±100 for the full control effect
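Parasite viability was followed by luminescence of a genomically integrated firefly luciferase. Cultures held 0.1% parasitemia at 2% hematocrit (final), incubated under 5% CO2 at 37 C.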
SARS PLpro yeast = qHTS of Yeast-based Assay for SARS-CoV PLP | S. cerevisiae expressing SARS-CoV PLpro, growth rescue | Potency, µM (titrated, usually from 32.9 µM), without a hit: at the highest dose activity, positive = growth rescue, hits mostly activators | actives 0.19% (n = 330,000); calls by dose curve; note: 0% is about no effect; nearly all actives have a fitted effect of over 55% in size
* marks the source's active call; other numbers are inactive results; [ ] = dose if it differs, or a comment. Unless noted, calls come from the whole dose curve; as a rule, active = well fitted curve in the direction sought with a large enough effect; inconclusive = small, poorly fitted or top-dose-only effect, or another doubt; inactive = no such curve, though single readings can be large; an effect the other way counts as inactive or inconclusive. Potency is the fitted concentration of half-maximal effect.

COc1ccc(C(=O)CSC2=C(C#N)C3(CCCCC3)C(C#N)=C(N)N2)cc1 was read as Pf growth 96h 4%, AMA1-RON2 inh -11%, Pf growth 48h 12µM* and SARS PLpro yeast -10%.
`COc1ccc(C(=O)Nc2ccc(N3CCN(C)CC3)cc2)cc1[N+](=O)[O-]` gave Pf growth 96h -26%, AMA1-RON2 inh -5%, Pf growth 48h 2% and SARS PLpro yeast 0%.
`Cc1cccc(-c2nc(CN3CCN(C(=O)C4CCCO4)CC3)cs2)c1` (stereo not drawn) gave Pf growth 96h -5%, AMA1-RON2 inh 3%, Pf growth 48h 0% and SARS PLpro yeast 2%.
COc1ccc(N2CCN(C(=O)CCNC(=O)c3ccc(C(C)(C)C)cc3)CC2)cc1 was read as Pf growth 96h inconclusive, AMA1-RON2 inh -17%, Pf growth 48h 10µM* and SARS PLpro yeast -4%.
Screening c1cnc(NC2CCCCCC2)nc1 returned Pf growth 96h 101%, AMA1-RON2 inh 2%, Pf growth 48h 0% and SARS PLpro yeast 3%.
Screening CCOc1ccc(OCC)c(NC(=O)c2ccc(CNc3c(N4CCCC4)c(=O)c3=O)cc2)c1 returned Pf growth 96h inconclusive, AMA1-RON2 inh 14%, Pf growth 48h 12µM* and SARS PLpro yeast 0%.
Screening Cc1ccccc1C(=O)NNc1ccc(-c2csnn2)cc1 returned Pf growth 96h 13%, AMA1-RON2 inh -28%, Pf growth 48h 1.9µM* and SARS PLpro yeast -1%.
Screening COc1cc(C(c2sc3ncnn3c2O)N2CCN(c3ccccc3F)CC2)cc(OC)c1OC (stereo not drawn) returned Pf growth 96h -28%, AMA1-RON2 inh 33% and SARS PLpro yeast -11%.
`COc1ccc(C2C(C(=O)NCc3ccco3)CCC(=O)N2c2ccc(OC)cc2)cc1` (stereo not drawn) gave Pf growth 96h inconclusive, AMA1-RON2 inh 5%, Pf growth 48h 20% and SARS PLpro yeast -1%.
Screening CC(C)(CO)[C@@H](O)C(=O)NCCC(=O)NCCSSCCNC(=O)CCNC(=O)[C@H](O)C(C)(C)CO returned Pf growth 96h 14% and Pf growth 48h 14%.
`COc1cc(CNCCN2CCOCC2)ccc1OCc1cccc(Cl)c1` gave Pf growth 96h 12µM*, AMA1-RON2 inh -4% and SARS PLpro yeast 3%.
Screening CCCCn1c(=O)[nH]c(=O)c2c1nc(-c1ccc(C(F)(F)F)cc1)n2C returned Pf growth 96h 12%, AMA1-RON2 inh -2%, Pf growth 48h -6% and SARS PLpro yeast 1%.
For Nc1nonc1C(=O)NCCNCc1cc(Br)ccc1OCc1ccc(F)cc1 the results were Pf growth 96h 1%, AMA1-RON2 inh -6%, Pf growth 48h inconclusive and SARS PLpro yeast -1%.
`O=C(N/N=C\c1c(O)ccc2ccccc12)c1cncc(Br)c1` gave Pf growth 96h 2.3µM*, AMA1-RON2 inh 85%, Pf growth 48h 2.9µM* and SARS PLpro yeast inconclusive.
Screening COc1cccc(NC(=O)CN(C)C(=O)c2cn(-c3ccccc3)nc2-c2cccnc2)c1 returned Pf growth 96h inconclusive, AMA1-RON2 inh 5%, Pf growth 48h 12µM* and SARS PLpro yeast -3%.
O=C1C2CC=CCC2C(=O)N1c1ccc(OCC(O)Cn2nnc3ccccc32)cc1 (stereo not drawn) was read as Pf growth 96h 15µM*, AMA1-RON2 inh 13% and SARS PLpro yeast 20%.
`CCCCNC(=O)C1CCC(CNS(=O)(=O)c2ccc(C)cc2)CC1` (stereo not drawn) gave Pf growth 96h 53%, AMA1-RON2 inh 15%, Pf growth 48h -16% and SARS PLpro yeast 0%.
Screening CC1(C)O[C@@H]2C[C@H]3[C@@H]4CCC5=CC(=O)CC[C@]5(C)[C@@]4(F)[C@@H](O)C[C@]3(C)[C@]2(C(=O)CCl)O1 returned Pf growth 96h 3.3µM*, AMA1-RON2 inh 14% and Pf growth 48h 2.6µM*.
For CCOc1cc(/C=C/C(=O)Nc2ccc(C(=O)NCCN(CC)CC)cc2)ccc1OCC(C)C the results were Pf growth 96h 0.52µM*, AMA1-RON2 inh -6%, Pf growth 48h 2.6µM* and SARS PLpro yeast -4%.
Screening O=C(NC(=S)Nc1cccc(F)c1)c1cccc([N+](=O)[O-])c1 returned Pf growth 96h 38%, AMA1-RON2 inh 90%, Pf growth 48h -32% and SARS PLpro yeast -1%.
`Cc1cc(=O)[nH]c(SCC(=O)NNC(=O)Cc2ccccc2)n1` gave Pf growth 96h 14%, AMA1-RON2 inh 31%, Pf growth 48h 31% and SARS PLpro yeast -7%.
`C[C@]12CC[C@@H]3c4ccc(O)cc4CC[C@H]3[C@@H]1CC[C@@H]2OC(=O)CCC1CCCC1` gave AMA1-RON2 inh -5%.
Screening Cc1cc(C)cc(NC(=O)C(c2ccccc2)N2CCN(CC(=O)NC3CC3)CC2)c1 (stereo not drawn) returned Pf growth 96h 9.3µM*, AMA1-RON2 inh 1%[11.6 µM], Pf growth 48h 5.2µM* and SARS PLpro yeast 3%.
Cc1cc(OCC(C)C)ccc1/C(O)=C1/C(=O)C(=O)N(Cc2cccnc2)C1c1ccncc1 (stereo not drawn) was read as Pf growth 96h 7%, AMA1-RON2 inh 2%, Pf growth 48h 4% and SARS PLpro yeast 18%.
For C/C(CCc1ccco1)=N/NC(=O)CCC(=O)Nc1ccc(Br)cc1 the results were Pf growth 96h 10µM*, AMA1-RON2 inh 5%, Pf growth 48h 4% and SARS PLpro yeast 22%.
For C#CCOCCOCCOCCNc1nc(N2CCN(C(=O)CCCCCCCCCCNC(=O)Cn3cc(CCCCCN)nn3)CC2)nc(N2CCN(C(=O)CCCCCCCCCCNC(=O)Cn3cc(C[C@@H](C)O)nn3)CC2)n1 the results were Pf growth 96h 0.29µM*, AMA1-RON2 inh inconclusive, Pf growth 48h 0.33µM* and SARS PLpro yeast -2%.
CC(C)(Cc1ccc(O)cc1)NC(=O)CC(=O)N=Nc1c(O)[nH]c2ccc(Br)cc12 was read as Pf growth 96h 9%, AMA1-RON2 inh inconclusive, Pf growth 48h -39% and SARS PLpro yeast 1%.
CC[C@@]1(O)C(=O)OCc2c1cc1n(c2=O)Cc2cc3ccccc3nc2-1 was read as Pf growth 96h inconclusive, Pf growth 48h inconclusive and SARS PLpro yeast -3%.
Screening CCOC(=O)c1cnc2c(OC)cccc2c1NCc1cccnc1 returned Pf growth 96h -8%, AMA1-RON2 inh 11%, Pf growth 48h 3% and SARS PLpro yeast 6%.
CC/C(=C(\c1ccc(O)cc1)c1ccc(OCCN(C)C)cc1)c1ccccc1 was read as AMA1-RON2 inh inconclusive and SARS PLpro yeast -7%.

Screening data: PubChem, National Center for Advancing Translational Sciences (NCATS)
